Screens from PubChem.
The list is not random: actives were taken first. Their share in the collection is about 17%.
HT1080-NT tox – qHTS for induction of synthetic lethality in tumor cells producing 2HG: qHTS for the HT-1080-NT fibrosarcoma cell line | Potency, µM (series often up to 46.1 µM), for the others: at the top dose activity, negative = less viability, usual class: cytotoxic | HT-1080-NT fibrosarcoma viability, CellTiter-Glo ATP luminescence, 48 h | hit rate 1.6% among 360,000;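 also: NT is the 2HG producing partner of a matched IDH1 knockdown line; 0% = DMSO-treated cells and -100% = media-only wells without cells; nearly all actives have a fitted effect of over 55% in size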
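Compounds were tested in concentration-response format on HT-1080-NT cells for 48 hours at 37 degrees C. Cell viability came from CellTiter-Glo luminescence; curves were classified by r2, response magnitude and activity.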
HT1080 IDH1KD tx – qHTS for induction of synthetic lethality in tumor cells producing 2HG: qHTS for the HT-1080-IDH1KD cell line | HT-1080 IDH1 knockdown viability, ATP luminescence, 48 h | Potency, µM (highest dose often 46.1 µM), for inactives: at the highest dose activity, negative = toxicity, actives largely listed as cytotoxic | hit rate 2% among 360,000 | AID 686971, 2013;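 also: 0% = DMSO wells and -100% = cell-free medium wells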
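Viability of IDH1-knockdown HT-1080 fibrosarcoma cells was assessed by CellTiter-Glo after 48 h at 37 °C with titrated compound; concentration-effect curves were classified by fit quality and response size.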
HepG2 viability – qHTS for Inhibitors of TGF-b: Cytotox Counterscreen. Potency, µM (top dose mostly 46.1 µM), for the others: at the highest dose activity change, negative = cytotoxicity, usual class: cytotoxic. HepG2 CAGA-GFP viability, ATP luminescence, 18 h. hit rate 0.76% among 410,000
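CellTiter-Glo luminescence gave cytotoxicity after 18 hours at 37 degrees C. The cells were HepG2 CAGA-GFP in 1% FBS DMEM, stimulated with 500 pg/mL TGF-beta after compound addition. %Activity was normalised to no-cell wells (complete cell-killing) and DMSO (no toxicity), and curves were fitted and classified.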
TGFb inhibitor – qHTS for Inhibitors of TGF-b; HepG2 CAGA-GFP TGF-b/SMAD3 reporter, GFP fluorescence, 18 h; TGF-beta stimulated, 500 pg/mL final; Potency, µM (highest dose often 46.1 µM), inactives show at the highest dose activity, negative = inhibition, usual class: inhibitors; hit rate 1.2% among 410,000; AID 588855, 2011; also: % is scaled to controls: 0 for no effect and ±100 for the full control effect; nearly all actives have a fitted effect of over 65% in size
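TGF-beta reporter screen: HEPG2 CAGA-GFP, 1% FBS, 500 pg/mL TGF-beta final, 18 h; per-cell GFP summed per well; curves fitted and categorized by class.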
DT40 TDP1 no CPT – qHTS for Inhibitors of human tyrosyl-DNA phosphodiesterase 1 (TDP1): qHTS in cells in absence of CPT; hit rate 15% among 420,000; DT40 Tdp1-/- hTDP1 cells, no CPT, ATP luminescence, 48 h; Potency, µM (highest dose often 46.2 µM), for inactives: top-dose activity change, negative = growth inhibition, actives largely listed as inhibitors; also: % is scaled to controls: 0 for no effect and ±100 for the full control effect; nearly all actives have a fitted effect of over 55% in size
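Chicken DT40 Tdp1-/- cells complemented with human TDP1, screened without camptothecin (DMSO vehicle only), 400 cells/well. Compounds pin-transferred, cells incubated at 37 °C for at least 48 hr. Growth read as ATP-dependent luminescence (CellTiter-Glo, 30 min at RT).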
TDP1 cell CPT – qHTS for Inhibitors of human tyrosyl-DNA phosphodiesterase 1 (TDP1): qHTS in cells in presence of CPT. AID 686979, 2013. hit rate 12% among 420,000. Potency, µM (top dose mostly 46.2 µM), for inactives: top-dose activity change, negative = growth inhibition, actives largely listed as inhibitors. chicken DT40 Tdp1-/-;hTDP1 cells + 20 nM CPT, ATP luminescence, 48 h; also: % is scaled to controls: 0 for no effect and ±100 for the full control effect; nearly all actives have a fitted effect of over 55% in size
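Chicken DT40 Tdp1-/- cells complemented with human TDP1, 400 cells/well, exposed to compounds plus 20 nM camptothecin for at least 48 h at 37 C; viability read as ATP content by CellTiter-Glo luminescence.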
Starred values were filed as active, the others as inactive; ? = inconclusive; / = not tested or not shown; [ ] = another dose, or the depositor's remark. Calls follow the shape of the dose curve; as a rule, active = well fitted curve in the direction sought with a large enough effect; inconclusive = small, poorly fitted or top-dose-only effect, or another doubt; inactive = no such curve, though single readings can be large; an effect the other way counts as inactive or inconclusive. Potency is read from the fitted curve at half-maximal effect.

SMILES	HT1080-NT tox	HT1080 IDH1KD tx	HepG2 viability	TGFb inhibitor	DT40 TDP1 no CPT	TDP1 cell CPT
CCCCNC(=O)CCC(=O)Nc1ccc2nc(N3CCC(C)CC3)cc(C)c2c1	-27%	-14%	-32%	-29%	?	?
COc1ccccc1NC(=O)N(C)C[C@H]1OCc2cnnn2CCCC(=O)N([C@@H](C)CO)C[C@H]1C	6%	11%	9%	38%	2%	-7%
Brc1ccc(Nc2c3c(nc4nncn24)CCC3)cc1	/	/	-18%	/	18µM*	?
COC(=O)N/N=C/c1cc(Cl)c(OCc2ccccc2F)c(OC)c1	-29%	-27%	10µM*	-11%	23µM*	?
COc1ccc(CCNC2CC(=O)N(CCc3ccc(OC)c(OC)c3)C2=O)cc1OC (stereo unspecified)	-5%	-12%	8%	-4%	0%	-5%
CCc1cccc2c(C(=O)CN3C(=O)N(C)C4(CCCCC4)C3=O)c[nH]c12	18µM*	16µM*	-48%	?	8.2µM*	3.3µM*
CCN(CC)c1ccc(-c2nnc(SCC(=O)NCc3ccco3)n2C)cc1	/	/	-6%	-2%	?	?
COc1ccc(-c2nc(SCC(=O)NCc3ccccc3Cl)n[nH]2)cc1	/	/	-18%	0%	7.3µM*	5.8µM*
CCOC(=O)CSc1nc2c(sc3cccc(F)c32)c(=O)n1Cc1ccc(OC)cc1	/	/	-2%	0%	-13%	-1%
O=C(NNC(=O)c1cccc(S(=O)(=O)N2CCCCC2)c1)c1ccccc1	1%	-2%	-1%	-2%	-3%	5%
Cc1onc(-c2c(F)cccc2Cl)c1C(=O)Nc1cccc2nsnc12	-30%	?	-20%	-17%	3.7µM*	16µM*
CCOC(=O)c1ccc(N2C(=O)c3n[nH]c(C)c3C2c2ccc(OC)cc2OC)cc1 (stereo unspecified)	-21%	-22%	-55%	?	23µM*	?
Cc1cccc(CSc2nnc([C@@H]3CCCN3)o2)c1	0%	6%	-52%	0%	-9%	-3%
COc1cc2c(cc1OC)CN(C(=O)CNC(=O)c1ccc(OC(F)F)cc1)CC2	3%	0%	13%	0%	-9%	10%
CCCCN1CCCCC1(C)C(=O)NCc1ccc2c(c1)OCO2 (stereo unspecified)	15%	1%	-18%	7%	?	?
CCOC(=O)N1CCC(N(CCN(C)C)C(=S)Nc2ccc(F)c(Cl)c2)CC1	-4%	-2%	-3%	?	8%	-3%
CCOc1cccc(N(C(=O)Cc2cccs2)C(C(=O)NC2CCCCC2)c2cccn2C)c1 (stereo unspecified)	-19%	?	-25%	-11%	16µM*	16µM*
O=C(CSc1nnc(SCc2ccccc2)s1)N/N=C/C=C/c1ccccc1[N+](=O)[O-]	9%	16%	2%	19%	16µM*	?
COc1ccccc1NC(=O)COC(=O)c1cc(C)nc2ccccc12	7%	12%	4%	-8%	?	-22%
CCN(CC)c1ccc(S(=O)(=O)N2CCOCC2)cc1NC(=O)CNCc1cccc(Cl)c1	3%[9.24 µM]	-15%	-20%	?	15µM*	18µM*
COC(=O)[C@@H]1CCCN1C(=O)c1c(OC)cc(=O)n2c1CCN(Cc1ccc3nsnc3c1)CC2	/	/	/	/	-15%	1%
Cc1noc(C)c1S(=O)(=O)Nc1ccc2c(c1)CC(=O)N([C@H](C)CO)C[C@H](C)[C@H](CN(C)S(=O)(=O)c1ccc(F)cc1)O2	2%	3%	-12%	-1%	?	-62%
COC(=O)c1ccc(NC(=O)CSc2ncc3c(n2)-c2cc(Cl)ccc2N(Cc2ccccc2)S3(=O)=O)cc1	/	/	-16%	-5%	21µM*	?
CCCC(=O)c1ccc(N2CCN(C(=O)c3ccc(Br)cc3)CC2)c(F)c1	-3%	-3%	-3%	-13%	7.3µM*	23µM*
COc1ccc(OCc2cc(C(=O)NC3Cc4ccccc4C3)no2)c(Cl)c1	?	?	11%	-8%	3.7µM*	3.3µM*
SMILES	HT1080-NT tox	HT1080 IDH1KD tx	HepG2 viability	TGFb inhibitor	DT40 TDP1 no CPT	TDP1 cell CPT
CN1CCN(CC(=O)Nc2nc3ccccc3s2)CC1	-3%	-1%	-2%	8%	-23%	-1%
C=CCc1c(C)[nH]c2c(OC)cccc2c1=S	-20%	-3%	-16%	-19%	18µM*	13µM*
O=C(COc1ccc(Cl)cc1)N/N=C/CCc1ccccc1	-5%	1%	-1%	-20%	-10%	3%
CCN(Cc1ccccc1)S(=O)(=O)c1ccc(C(=O)N(CCCN(C)C)c2nc3cc4c(cc3s2)OCO4)cc1	?	?	13µM*	16µM*	-27%	?
Cc1ccc(S(=O)(=O)Nc2cc(C)c(O)c(Sc3n[nH]c(C)n3)c2)cc1	?	?	-20%	9%	?	18µM*
CCCC(=O)NCCCCNC(=O)CCC	2%	1%	1%	0%	-6%	-6%
CC(=O)c1ccc(NC(=O)Nc2cccc3ccccc23)cc1	11%	17%	0%	-1%	13%	14%
CCOC(=O)COc1cc(OCC(=O)OCC)c2c3c(c(=O)oc2c1)CCCC3	-4%	0%	-11%	0%	5%	9%
Cc1cccc(C)c1NC(=O)COC(=O)[C@@H]1CCCN1C(=O)c1cccs1	-2%	3%	1%	-13%	7%	-6%
Cc1ccc(C(=O)N2CCN(c3ccc(F)cc3)CC2)cc1S(=O)(=O)N1CCCCC1	?	-18%	-10%	-26%	16µM*	29µM*
O=C(Nc1ccc(Cc2ccncc2)cc1)c1ccc(Cl)c([N+](=O)[O-])c1	-17%	3%[9.24 µM]	-39%	-5%	18µM*	16µM*
Cc1nn(-c2ccccc2)c(Cl)c1/C=N/Nc1nc2ccccc2n1C	-29%	?	-54%	?	15µM*	26µM*
